Assay results taken from PubChem BioAssay (NCATS).
Records with an inconclusive call do not appear. Calls of active or inactive are those of the source. Calls follow the shape of the dose curve; as a rule, active = well fitted curve in the direction sought with a large enough effect; inconclusive = small, poorly fitted or top-dose-only effect, or another doubt; inactive = no such curve, though single readings can be large; an effect the other way counts as inactive or inconclusive.

Experiments:
CRL-7250 = normal cell line; test: Cytotoxic Profiling of Annotated Libraries Using Quantitative High-Throughput Screening (AID 1296008); conditions: Five cell lines viability, CellTiter-Glo ATP luminescence, 48-72 h; max response: stronger effect = lower value; also: nearly all actives have a fitted effect of over 60% in size; as to max response: % is scaled to controls: 0 for no effect and ±100 for the full control effect
Summary of the method: (§1)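 Cells exposed to compounds for 48 or 72 hr at 37 degrees Celsius. Viability read as ATP-coupled luminescence with CellTiter-Glo after 10 min at room temperature.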

HEK293 = test: as above; conditions: Five cell lines viability, CellTiter-Glo ATP luminescence, 48-72 h; max response: stronger effect = lower value
Summary of the method: as §1

HaCat [1] = test: as above; conditions: Five cell lines viability, CellTiter-Glo ATP luminescence, 48-72 h; max response: stronger effect = lower value
Summary of the method: as §1

KB-3-1 = test: as above; conditions: Five cell lines viability, CellTiter-Glo ATP luminescence, 48-72 h; max response: stronger effect = lower value
Summary of the method: as §1

NIH3T3 = test: as above; conditions: Five cell lines viability, CellTiter-Glo ATP luminescence, 48-72 h; max response: stronger effect = lower value
Summary of the method: as §1

HACAT [2] = test: qHTS assay to identify novel small-molecules to repurpose for Merkel cell carcinoma treatment (AID 1296009); conditions: MCC and control cell lines, CellTiter-Glo viability, 72 h; at 44.8 µM (top of the series) unless noted; also: nearly all actives have a fitted effect of over 60% in size
Summary of the method: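 Cells were treated for 72 hr at 37 degree celsius with compounds in 8- or 11-point dose response. Viability was read by CellTiter-Glo luminescence, normalized to no-cell (cytotoxicity) and DMSO controls.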

C33A = test: Primary qHTS to identify gynecologic anti-cancer compounds using libraries of approved drugs and bioactive compounds (AID 1345084); conditions: Gynecologic cancer cell panel viability, ATPlite luminescence, 48 h; series mostly up to 57.5 µM; also: % is scaled to controls: 0 for no effect and ±100 for the full control effect; nearly all actives have a fitted effect of over 55% in size
Summary of the method: (§2)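 Cell viability after 48 h drug treatment, ATPlite luminescence readout; five doses.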

CAOV3 = test: as above; conditions: Gynecologic cancer cell panel viability, ATPlite luminescence, 48 h; series mostly up to 57.5 µM
Summary of the method: as §2

CASKI = test: as above; conditions: Gynecologic cancer cell panel viability, ATPlite luminescence, 48 h; series mostly up to 57.5 µM
Summary of the method: as §2

Es-2 = test: as above; conditions: Gynecologic cancer cell panel viability, ATPlite luminescence, 48 h; series mostly up to 57.5 µM
Summary of the method: as §2

HeLa = test: as above; conditions: Gynecologic cancer cell panel viability, ATPlite luminescence, 48 h; series mostly up to 57.5 µM
Summary of the method: as §2

Hek293T = test: as above; conditions: Gynecologic cancer cell panel viability, ATPlite luminescence, 48 h, control line for the selectivity index; series mostly up to 57.5 µM
Summary of the method: as §2

JEG-3 = test: as above; conditions: Gynecologic cancer cell panel viability, ATPlite luminescence, 48 h; series mostly up to 57.5 µM
Summary of the method: as §2

C[C@@H]1O[C@@H](O[C@H]2[C@H](O[C@H]3[C@H](O[C@H]4CC[C@@]5(C)C(CC[C@]6(C)C5CC=C5[C@@H]7CC(C)(C)C[C@@H](O)[C@]7(C)CC[C@]56C)C4(C)C)O[C@H](C(=O)O)[C@@H](O)[C@@H]3O)O[C@H](C(=O)O)[C@H](O)[C@@H]2O)[C@H](O)[C@H](O)[C@H]1O (some centres undefined)
inactive: max response (CRL-7250) -7.66% | max response (HEK293) -8.11% | outcome (HaCat [1]) | outcome (KB-3-1) | max response (NIH3T3) 0.708% | outcome (HACAT [2]) inactive [at 9.27 µM] | activity change, negative = cytotoxicity (C33A) -4.31% [at 11.6 µM] | activity change, negative = cytotoxicity (CAOV3) -1.54% [at 11.6 µM] | activity change, negative = cytotoxicity (CASKI) 12.7% [at 11.6 µM] | activity change, negative = cytotoxicity (Es-2) -10.8% [at 11.6 µM] | activity change, negative = cytotoxicity (HeLa) 5.18% [at 11.6 µM] | activity change, negative = cytotoxicity (Hek293T) 6.67% [at 11.6 µM] | activity change, negative = cytotoxicity (JEG-3) -0.21% [at 11.6 µM]

COc1cc(Nc2ccc([N+](=O)[O-])cc2C(=O)O)cc2ccccc12
inactive: max response (CRL-7250) -0.179% | max response (HEK293) 1.77% | outcome (HaCat [1]) | max response (KB-3-1) -5.92% | max response (NIH3T3) -2.53% | outcome (HACAT [2]) | Potency (C33A) | Potency (CAOV3) | outcome (CASKI) | Potency (Es-2) | Potency (HeLa) | Potency (Hek293T) | Potency (JEG-3)

COc1cc(O)cc2c1C(=O)OC(C)C2 (centres undefined)
inactive: max response (CRL-7250) 4.54% | max response (HEK293) 4.69% | outcome (HaCat [1]) | max response (KB-3-1) 3.07% | max response (NIH3T3) -0.229% | outcome (HACAT [2]) | Potency (C33A) | Potency (CAOV3) | outcome (CASKI) | Potency (Es-2) | Potency (HeLa) | Potency (Hek293T) | Potency (JEG-3)

C/C=C(\C)C(=O)O[C@H]1C=CC(=O)O[C@H]1/C=C/[C@H](O)[C@@H](C)O
inactive: max response (CRL-7250) 4.14% | max response (HEK293) -103% | outcome (HaCat [1]) | outcome (KB-3-1) | max response (NIH3T3) -1.43% | outcome (HACAT [2]) | Potency (C33A) | Potency (CAOV3) | outcome (CASKI) | Potency (Es-2) | Potency (HeLa) | Potency (Hek293T) | Potency (JEG-3)

O=C(/C=C/c1ccc(O)c(O)c1)O[C@H]1[C@@H]2C=CO[C@@H](O[C@@H]3O[C@H](CO)[C@@H](O)[C@H](O)[C@H]3O)[C@@H]2[C@@]2(CO)O[C@@H]12
inactive: max response (CRL-7250) -3.33% | max response (HEK293) -6.64% | outcome (HaCat [1]) | outcome (KB-3-1) | max response (NIH3T3) -4.11% | outcome (HACAT [2]) inactive [at 17.4 µM] | Potency (C33A) | Potency (CAOV3) | outcome (CASKI) | Potency (Es-2) | Potency (HeLa) | Potency (Hek293T) | Potency (JEG-3)

O=C(Nc1ccc(N2CCC(C(=O)N3CCOCC3)CC2)cc1)c1cnc(Oc2ccccc2)nc1
inactive: max response (CRL-7250) -3.51% | max response (HEK293) -17.8% | outcome (HaCat [1]) | max response (KB-3-1) -6.22% | max response (NIH3T3) -17.6% | outcome (HACAT [2]) | Potency (C33A) | Potency (CAOV3) | outcome (CASKI) | Potency (Es-2) | Potency (HeLa) | Potency (Hek293T) | Potency (JEG-3)

C=C1CC2C(C)(CCC(=O)O)C(C(C)(C)O)CCC2(C)C2(C(=O)OC)C(=O)C(C)(O)C(=O)C12C (centres undefined)
inactive: max response (CRL-7250) -12.5% | max response (HEK293) -13.4% | outcome (HaCat [1]) | max response (KB-3-1) 1.2% | max response (NIH3T3) 0.874% | outcome (HACAT [2]) inactive [at 17.4 µM] | Potency (C33A) | Potency (CAOV3) | outcome (CASKI) | Potency (Es-2) | Potency (HeLa) | Potency (Hek293T) | Potency (JEG-3)

CCC(=O)N1CCc2cc(OC)c(O)cc2C1
inactive: max response (CRL-7250) -24.5% | max response (HEK293) -5.69% | outcome (HaCat [1]) | max response (KB-3-1) -5.14% | max response (NIH3T3) 3.84% | outcome (HACAT [2]) | Potency (C33A) | Potency (CAOV3) | outcome (CASKI) | Potency (Es-2) | Potency (HeLa) | Potency (Hek293T) | Potency (JEG-3)

COC(=O)C[C@H]1C(C)(C)[C@H](OC(=O)C(C)C)C2CC3=C4CC(=O)O[C@@H](c5ccoc5)[C@]4(C)CCC3[C@@]1(C)C2=O (some centres undefined)
inactive: max response (CRL-7250) 2.69% | max response (HEK293) -10.8% | outcome (HaCat [1]) | max response (KB-3-1) -0.987% | max response (NIH3T3) 1.73% | outcome (HACAT [2]) inactive [at 17.4 µM] | Potency (C33A) | Potency (CAOV3) | outcome (CASKI) | Potency (Es-2) | Potency (HeLa) | Potency (Hek293T) | Potency (JEG-3)

C=CC(C)(O)C1CC2C3(C)CCCC(C)(C)C3C(O)C(O)C2(C)O1 (centres undefined)
inactive: max response (CRL-7250) -10.8% | max response (HEK293) 3.38% | outcome (HaCat [1]) | outcome (KB-3-1) | max response (NIH3T3) -13.6% | outcome (HACAT [2]) | Potency (C33A) | Potency (CAOV3) | outcome (CASKI) | Potency (Es-2) | Potency (HeLa) | Potency (Hek293T) | Potency (JEG-3)

C/C=C/C=C/C=C/C(=O)N(C)C(C(=O)NC(C)C(=O)N1CCCC1C(N)=O)C(C)C (centres undefined)
inactive: max response (CRL-7250) -4.46% | max response (HEK293) 2.9% | outcome (HaCat [1]) | outcome (KB-3-1) | max response (NIH3T3) 0.323% | outcome (HACAT [2]) inactive [at 17.4 µM] | Potency (C33A) | Potency (CAOV3) | outcome (CASKI) | Potency (Es-2) | Potency (HeLa) | Potency (Hek293T) | Potency (JEG-3)

CC(=O)OC1CC(C(C)(C)O)OC2CCC3(C)OC4=C(C(=O)C=C5C(C)C(OC(C)=O)C6(C)C(C)OC546)C(O)C3C12C (centres undefined)
inactive: outcome (CRL-7250) | max response (HEK293) -23.5% | outcome (HaCat [1]) | max response (KB-3-1) 5.34% | max response (NIH3T3) 1.94% | outcome (HACAT [2]) inactive [at 17.4 µM] | Potency (C33A) | Potency (CAOV3) | outcome (CASKI) | Potency (Es-2) | Potency (HeLa) | Potency (Hek293T) | Potency (JEG-3)

C/C=C/C=C/[C@@H]1O[C@](O)([C@H](CC)C(=O)NC/C=C/C=C(\C)[C@@H](OC)[C@@H](C)[C@@H]2O[C@H](/C=C/C=C/C=C(\C)C(=O)c3c(O)ccn(C)c3=O)[C@H](O)[C@@H]2O)[C@H](O)[C@H](O)C1(C)C
inactive: max response (CRL-7250) -0.994% | max response (HEK293) -2.35% | outcome (HaCat [1]) | outcome (KB-3-1) | max response (NIH3T3) 2.66% | outcome (HACAT [2]) inactive [at 9.27 µM] | activity change, negative = cytotoxicity (C33A) 0.106% [at 11.6 µM] | activity change, negative = cytotoxicity (CAOV3) 11.3% [at 11.6 µM] | activity change, negative = cytotoxicity (CASKI) -1.78% [at 11.6 µM] | activity change, negative = cytotoxicity (Es-2) -3.84% [at 11.6 µM] | activity change, negative = cytotoxicity (HeLa) 12.5% [at 11.6 µM] | activity change, negative = cytotoxicity (Hek293T) -0.774% [at 11.6 µM] | activity change, negative = cytotoxicity (JEG-3) -3.88% [at 11.6 µM]
